# Data as given in ChEMBL document CHEMBL3988442, “University of Dundee, Small-Polar-MMV Screening Library” (2021).
# About 900 (1.7%) of roughly 53,000 compounds showed an effect of 50% or more. For the sample, strong results were picked, then their nearest neighbours and some compounds at random.
# System: Mycobacterium tuberculosis
# Experiment: Cornell - Phenotypic assay to identify agents that inhibit growth of Mycobacterium tuberculosis
# Type: functional
# Parameters: scale not given: direction of the effect not stated beside the values
# Details: 10 mM as filed; unlikely as a test dose
row,SMILES,Percent Effect
1,Cc1nn(CCO)c(C)c1CNC1CCOc2ccccc21.Cl (centres undefined),28.69%
2,Cc1ccc(C(=O)N2C[C@H]3CCC[C@@]3(COc3ccccn3)C2)nc1.O=C(O)C(F)(F)F.O=C(O)C(F)(F)F,19.03%
3,COC(=O)c1cc(OCC2CCC2)cc(C(=O)N[C@H]2CCCC[C@@H]2O)c1,13.96%
4,COc1ncccc1CNCc1c(C(C)C)nn(C)c1OC,20.17%
5,c1cncc(Cc2nnc3n2CCN(CC2CCOC2)CC3)c1 (centres undefined),8.69%
6,CNc1cc(CCNS(=O)(=O)c2ccccc2)nc(-c2ccccn2)n1,45.23%
7,COc1ccc(CN(C)[C@@H]2CN(C(=O)c3cccnc3)C[C@H]2O)cc1,29.94%
8,CCNC(=O)N1CCN(c2nc3ccccc3n2C)CC1,17.71%
9,CCN1CCC(CNCc2c[nH]nc2C(C)(C)C)C1.Cl (centres undefined),10.08%
10,CCn1nc(C)c(CNC(=O)c2nnc3ccc(Cl)cc3n2)c1C,64.24%
11,Cc1cc2nc(C(C)C)cc(NCc3ccncc3)n2n1,-23.44%
12,CCc1nnc(CN(CC)C(=O)C2CC(=O)N(C3CC3)C2)o1 (centres undefined),3.101%
13,COc1ccc(CN(C)C(=O)CCC(=O)c2cccs2)c(OC)c1OC,32.22%
14,Cc1cccc(CN2C[C@@H]3COC[C@]3(CNC(=O)C3CCC3)C2)c1.O=C(O)C(F)(F)F,0.1331%
15,COc1cccc2c1ccn2CCNC(=O)CC(C)C,-27.68%
16,Cc1c(Br)c(C(F)F)nn1C(C)C(=O)O (centres undefined),18.88%
17,C[C@@H]1CN(c2nc3c(cc2C(N)=O)CCC3)CC[C@@]1(O)C1CCC1,6.158%
18,CNc1cccc(C2CN(C(=O)c3c[nH]cn3)CCO2)n1 (centres undefined),6.6%
19,CC(C)NC(=O)N1CCCn2cnc(CO)c2C1.O=C(O)C(F)(F)F,25.62%
20,CCC(CC)CN1CCN(CC(=O)Nc2ccc3nsnc3c2)CC1,23.66%
21,O=C1CO[C@H]2CN(Cc3cccc4[nH]ccc34)C[C@@H]2N1C1CCOCC1,103.3%
22,Cc1nc(NCc2ccccc2)cc(C(C)Cn2nc(C)c(C)c2C)n1 (centres undefined),27.52%
23,Cn1c(C(=O)N2CCC(CC(N)=O)CC2)c(Cl)c2ccccc21,-5.817%
24,O=C(C[C@@H]1COC[C@H]2CN(Cc3ccc(F)cc3)C[C@@H]12)N1CCCC1.O=C(O)C(F)(F)F,-5.358%
25,CN1CC(=O)N(c2cccc(F)c2)CC12CCNC2 (centres undefined),-13.58%
26,Oc1ccc(N2CCN(Cc3cc4c(cc3Br)OCCO4)CC2)cc1,104.9%

row,SMILES,Percent Effect
1,CCCn1cc(-c2cc(-c3cnc(OC)nc3)c(C#N)c(N)n2)c(C)n1,56.67%
2,CCOc1ccccc1C(=O)NS(=O)(=O)c1ccc2c(c1)OCCCO2,27.03%
3,CN(C)c1ncc(CN2CCC(O)(c3ccccc3F)CC2)cn1.O=C(O)CC(O)(CC(=O)O)C(=O)O,6.266%
4,CCS(=O)(=O)N1C[C@H]2CN(CC3CC3)C(=O)[C@H]2C1,-29.96%
5,Cc1nc(CN2CCO[C@@H]3CN(C(=O)CC4CC4)CC[C@@H]3C2)cs1,21.81%
6,CNc1ncc2c(n1)CN(CCc1ccc(C)cc1)C2=O,8.766%
7,O=S(=O)(c1cccnc1)N1CCC(OCCCc2ccccc2)C1 (centres undefined),55.63%
8,Cc1cnn(C2CCCN(C(=O)c3ccc(O)nc3)C2)c1 (centres undefined),-59.29%
9,CCCNC(=O)Nc1ccc2c(c1)N(S(=O)(=O)CC)CC2,11.66%
10,COCCNC(=O)CCc1c(C)nn(-c2nc(C)c(C)c(=O)[nH]2)c1C,25.57%
11,CN(C1CCCCC1)S(=O)(=O)N1CCN(Cc2ccco2)CC1,2.513%
12,O=C(Cc1ccccc1)NCc1ncc(-c2ccccc2C(=O)O)cn1,23.42%
13,Cc1nn(C)cc1-c1cc(C(=O)NCC(C)(C)c2ccc(F)cc2)n[nH]1,61.27%
14,CC(=O)OC1CN(c2nc3c(C(F)(F)F)cccc3s2)C1,5.311%
15,O=C(O)c1ccc(CN2CCCC(Cc3ccn[nH]3)C2)cc1 (centres undefined),18.19%
16,OCCn1nccc1C1CCN(CCOc2ccccc2)CC1,-26.3%
17,CC(C)NC(=O)N1CCC[C@H]1C(=O)NCCCc1cccc(F)c1,-6.686%
18,O=C1CCC(=O)N1c1nn(Cc2ccccc2)cc1Cl,-38.92%
19,N#Cc1nc(COc2ccc3c(c2)OCO3)oc1N1CCCCCC1,35.88%
20,CSC(C)C(=O)N1CCCN(Cc2nccn2C)CC1 (centres undefined),-38.31%
21,Cc1nc(N2CCOCC2)nc2c1CCN(Cc1ccsc1)CC2.O=C(O)C(F)(F)F,27.7%
22,C[C@@H](O)CNC(=O)c1nc(Cc2c(Cl)cccc2Cl)no1,33.25%
23,CN1CC(Nc2nc3c(cnn3C(C)(C)C)c(=O)[nH]2)CCC1=O (centres undefined),12.63%
24,CC(C)c1cc(C2CCCN2C(=O)c2cn3ccsc3n2)no1 (centres undefined),31.59%
25,Cn1ccc(-c2cc(C(=O)N3CCC(C(N)=O)CC3)c3ccccn23)n1,11.2%
26,CN(C)C(=O)N1C[C@@H]2CC[C@H](C1)N(C(=O)c1c(Cl)cccc1Cl)C2,3.535%

row,SMILES,Percent Effect
1,O=C(c1ccc(COc2ccccc2Cl)o1)N1N=CCC1(O)C(F)(F)F (centres undefined),1.91%
2,COc1ccc(OC)c(C2CCN(Cc3nc(C)n4ccccc34)C2)c1 (centres undefined),51.45%
3,CCCS(=O)(=O)N1CCCC(c2nc(-c3ccccc3)c[nH]2)C1 (centres undefined),56.46%
4,Fc1cccc(N2CCCC3(CN(Cc4cccnc4)CCO3)C2)c1.O=C(O)C(F)(F)F.O=C(O)C(F)(F)F.O=C(O)C(F)(F)F (centres undefined),54.92%
5,CN(C)c1ncc(-c2ccncc2)c(CCNC(=O)C2CC2)n1,23.54%
6,Cc1cccc(C2(O)CCN(Cc3ccccc3N3CCCC3)CC2)c1,33.4%
7,Cc1noc(C)c1CN1C[C@H](C)[C@]2(CCN(Cc3cccnc3)C2=O)C1.O=C(O)C(F)(F)F.O=C(O)C(F)(F)F,-5.753%
8,Cc1ccc(CN2CC[C@@H]3[C@@H]2CCN3C(=O)Cc2cccs2)o1.O=C(O)C(F)(F)F,2.395%
9,COC(=O)[C@H](C)NC(=O)CSCc1nc2sc(C(C)C)cc2c(=O)[nH]1,57.77%
10,O=C(O)C(F)(F)F.c1coc(CN2CCc3nnc(COc4cncnc4)n3CC2)c1,21.79%
11,Cc1cc2nc(C(C)C)cc(N3CCSCC3)n2n1,-12.34%
12,CC(C)CCN1C[C@H]2C[C@H](C(=O)Nc3cccnc3)[C@@H](C1)O2.O=C(O)C(F)(F)F.O=C(O)C(F)(F)F,18.07%
13,CN(C)c1nc2n(c(=O)n1)CCN2C(=O)Nc1ccc(Cl)cc1,-48.51%
14,O=C1CCC(c2nc(C3CCN(C(=O)C4CC4)CC3)no2)N1 (centres undefined),13.14%
15,CC(C)OCCn1nnnc1Cc1ccc(Br)cc1,80.17%
16,CC(Oc1cc(Cl)cc(Cl)c1)C(=O)NCCOCC(N)=O (centres undefined),-19.42%
17,Cc1cnc(NC(=O)c2csc(NC3CCCC3)n2)s1,99.29%
18,CCc1ccc(S(=O)(=O)Nc2cnc(N3CCOCC3)nc2)cc1,24.89%
19,CCC(=O)N1CCC(c2cc(Nc3ncccn3)nc(C)n2)C1 (centres undefined),-34.07%
20,Cc1nc(C)n(CC2CCCN(CCC(=O)Nc3cc(C)on3)C2)n1 (centres undefined),-4.464%
21,c1ccc(C2CCCN(c3cncc(-n4cccn4)n3)CC2)cc1 (centres undefined),42.47%
22,CN1C(=O)C2(CC(=O)Nc3c2cnn3C(C)(C)C)c2ccccc21 (centres undefined),16.17%
23,O=C(c1n[nH]c2ccccc12)N1CCCC1c1noc(C2CC2)n1 (centres undefined),50.46%
24,CC(C)c1noc(CN(Cc2ccc(F)cc2)C2CC2)n1,-14.54%
25,N#Cc1cc2c(nc1O)CCCCC2,-24.16%
26,COc1ccc(S(=O)(=O)N2CCCC3(CCCN3S(C)(=O)=O)C2)cc1 (centres undefined),103.2%

row,SMILES,Percent Effect
1,Cc1cc(C)n(CC2CN(CC(=O)NC3CCCCC3)CCO2)n1 (centres undefined),-10.09%
2,NS(=O)(=O)NCc1cc(-c2ccco2)n(CC(F)(F)F)n1,5.494%
3,c1cnnc(N2CCCC2CNCc2nc3ccccc3o2)c1 (centres undefined),108.2%
4,Cc1nn(C)c2nc(N(Cc3cnn(C)c3)C3CCCCC3)sc12,56.52%
5,O=C(Cc1ccncc1)N(CCO)CCSc1ccc(Cl)cc1,12.99%
6,CCc1c(C)sc(NC(=O)CN2CCOCC2)c1C(=O)OC,13.88%
7,COCCN(Cc1ccccc1)Cc1nc(-c2ccsc2)no1,50.54%
8,Cn1nc(Cl)cc1C(=O)N1CCC(C(=O)c2nc3ccccc3s2)CC1,-10.64%
9,Cc1nn(C)cc1C1CC(=O)Nc2c1cnn2C (centres undefined),30.3%
10,Cc1nc(-c2cccc(N3CCC(N4CCCC(C#N)C4)CC3)c2)cs1 (centres undefined),11.96%
11,CNc1ccc(C2CN(c3nc(C)cc(C)n3)CCO2)nc1 (centres undefined),51.49%
12,CN(Cc1ccc(F)cc1)CC1(O)CCN(C(=O)c2cccs2)C1 (centres undefined),-44.56%
13,O=c1oc2ccccc2n1CCN(CC1CCOC1)C1CC1 (centres undefined),23.76%
14,O=C(Nc1cccc(C(F)(F)F)c1)N1CCN(CCn2ccnc2)CC1,98.5%
15,OCCN1CCC(c2csc(Nc3cnccn3)n2)CC1,-21.31%
16,Fc1cccc(N2CCCC3(CN(Cc4ccccn4)CCO3)C2)c1.O=C(O)C(F)(F)F.O=C(O)C(F)(F)F.O=C(O)C(F)(F)F (centres undefined),43.65%
17,N#Cc1cn[nH]c1NCc1cc(I)cc(I)c1O,104.4%
18,COc1cc(Oc2ccc(C(N)=O)cn2)ccc1CN1CCCC1,6.938%
19,CNCc1cc(F)ccc1Oc1ccc(Cl)cc1,-16.87%
20,COc1cc(N2CCC3(CCN(Cc4csc(C)n4)C3)CC2)ncn1.O=C(O)C(F)(F)F,24.59%
21,CC(C)c1nnc(CN(C)Cc2ccccc2-c2ccccc2)o1,60.67%
22,CCn1nccc1CN(C)c1nc(N)nc2c1nc(C)n2C,-2.939%
23,CCc1ncc(CN2C[C@@H]3C[C@@H](O)CN3C[C@@H]2Cc2ccccc2)cn1,42.85%
24,COc1ccc(CC(=O)Nc2c(C)nc(N3CCCC3)nc2C)cc1,59.35%
25,O=C(Nc1nc2c(s1)CN(S(=O)(=O)C1CC1)CC2)c1c(F)cccc1F,0.32%
26,Cc1ccc(-c2noc(C3CCN3C(=O)c3ccn(C)n3)n2)s1 (centres undefined),54.98%
